Results filed as inconclusive are left out. Some compounds were tested as several samples or in several runs, with calls that do not always agree. The source made the active and inactive calls. Unless noted, the call rests on the fitted dose curve; in most records, active means well fitted curve in the direction sought with a large enough effect; inconclusive means small, poorly fitted or top-dose-only effect, or another doubt; inactive means no such curve, though single readings can be large; an effect the other way counts as inactive or inconclusive.
What was measured:
[1] = system: Zika virus NS2B-NS3 protease; assay: Primary screen GU AMC qHTS for Zika virus inhibitors (AID 1347154);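 further: 0% = no-inhibitor control and -100% = no-enzyme control; nearly all actives have a fitted effect of over 70% in size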
Summary of the method: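 Unlinked Zika NS2B hydrophilic domain/NS3 protease domain noncovalent complex (25 nM final) in 10 mM Tris-HCl pH 8.0, 0.01% Tween 20, with AMC peptide substrate. Fluorescence (ex 340, em 450 nm) change over 15 min, room temperature; percent inhibition fitted to 4-parameter Hill equation.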

[2] = Counterscreen qHTS for small molecule stabilizers of the endoplasmic reticulum resident proteome: GLuc-NoTag assay (AID 1508627);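 further: SH-SY5Y cells given compound then 100 nM thapsigargin to empty ER calcium; 0% = thapsigargin alone and -100% = DMSO vehicle control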
Summary of the method: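 SH-SY5Y cells stably expressing constitutively secreted GLuc (no SERCaMP tag) were pre-incubated 5 h, treated with compound for 19 h, then 100 nM thapsigargin for 4 h at 37C; medium GLuc read by coelenterazine luminescence.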

[3] = Confirmatory qHTS for small molecule stabilizers of the endoplasmic reticulum resident proteome: Secreted ER Calcium Modulated Protein (SERCaMP) assay (AID 1508628); further: nearly all actives have a fitted effect of over 40% in size; further: potency means the concentration at half of the fitted maximal effect
Summary of the method: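 We seeded SH-SY5Y-GLuc-SERCaMP cells, added compounds (three concentrations in the primary run, eleven up to 76.6 uM in confirmation), incubated 16 h, depleted ER calcium with thapsigargin, and read luciferase 4 h later.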

[4] = Primary qHTS for inhibitors of nuclear receptor binding SET domain protein 2 (NSD2) in an RCH-ACV wild type WT cells (2C) (AID 1645877); further: on the % scale 0 is the no-effect control and ±100 the full control effect; nearly all actives have a fitted effect of over 70% in size
[5] = biological target: Cytochrome P450 1A2 (Homo sapiens) (UniProt P05177); assay: p450-cyp1a2 (AID 410; calls by dose curve)
Sequence of Cytochrome P450 1A2 (Homo sapiens) (P05177 whole entry, looked up): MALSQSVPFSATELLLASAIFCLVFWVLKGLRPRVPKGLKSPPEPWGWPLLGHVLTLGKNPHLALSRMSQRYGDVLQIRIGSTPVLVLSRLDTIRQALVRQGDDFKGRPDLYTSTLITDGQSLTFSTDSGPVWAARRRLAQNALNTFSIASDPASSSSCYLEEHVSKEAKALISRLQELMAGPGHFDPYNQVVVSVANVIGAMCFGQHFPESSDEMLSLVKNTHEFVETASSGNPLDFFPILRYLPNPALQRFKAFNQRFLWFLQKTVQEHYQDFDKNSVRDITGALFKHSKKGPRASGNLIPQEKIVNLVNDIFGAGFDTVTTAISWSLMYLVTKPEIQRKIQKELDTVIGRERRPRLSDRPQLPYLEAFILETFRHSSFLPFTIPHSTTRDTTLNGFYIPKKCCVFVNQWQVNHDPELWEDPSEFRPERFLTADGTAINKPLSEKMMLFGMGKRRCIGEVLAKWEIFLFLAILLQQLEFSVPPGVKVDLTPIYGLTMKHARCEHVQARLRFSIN
Summary of the method: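 Human CYP1A2 (20nM) demethylated Luciferin-ME at its Km (100uM) in 100mM KPO4. After 10 min compound preincubation, NADPH regeneration ran the reaction 60 min at room temperature. Luciferin was read by luminescence, normalized to 57 uM furafylline.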

[6] = biological target: Glucocorticoid receptor (Homo sapiens) (UniProt P04150); assay: GR-GFP Redistribution (AID 450;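 active means compounds whose dose series gives a full or clear partial fitted curve of increased nuclear translocation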; further: potency means the concentration at half of the fitted maximal effect); settings: U2OS GR-GFP nuclear translocation, laser cytometry, 2 h
Sequence of Glucocorticoid receptor (Homo sapiens) (P04150 whole entry, looked up, the tested form may be a part): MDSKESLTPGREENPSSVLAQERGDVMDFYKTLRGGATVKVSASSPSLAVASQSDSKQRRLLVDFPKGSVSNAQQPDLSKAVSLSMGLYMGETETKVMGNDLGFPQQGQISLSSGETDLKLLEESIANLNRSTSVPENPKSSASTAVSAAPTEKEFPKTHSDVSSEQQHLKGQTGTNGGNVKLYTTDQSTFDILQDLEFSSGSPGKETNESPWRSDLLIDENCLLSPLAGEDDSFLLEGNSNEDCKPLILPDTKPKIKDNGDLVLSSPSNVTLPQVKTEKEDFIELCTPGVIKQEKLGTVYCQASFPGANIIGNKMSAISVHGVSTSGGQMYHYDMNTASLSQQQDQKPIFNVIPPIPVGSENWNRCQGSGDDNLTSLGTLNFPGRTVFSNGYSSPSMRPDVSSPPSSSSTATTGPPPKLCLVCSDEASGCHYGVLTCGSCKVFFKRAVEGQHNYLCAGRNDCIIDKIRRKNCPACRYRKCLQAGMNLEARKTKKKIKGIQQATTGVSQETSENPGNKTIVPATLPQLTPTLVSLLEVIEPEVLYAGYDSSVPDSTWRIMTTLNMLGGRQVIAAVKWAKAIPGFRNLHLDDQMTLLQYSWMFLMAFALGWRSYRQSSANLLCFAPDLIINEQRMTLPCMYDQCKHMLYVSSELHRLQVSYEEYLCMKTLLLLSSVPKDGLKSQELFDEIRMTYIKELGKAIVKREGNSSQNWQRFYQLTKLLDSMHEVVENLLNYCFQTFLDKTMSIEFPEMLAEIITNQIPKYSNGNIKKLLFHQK

[7] = biological target: Glucocorticoid receptor (Homo sapiens) (UniProt P04150); assay: GR-EFC Redistribution (AID 451; calls by dose curve; further: potency means the concentration at half of the fitted maximal effect); settings: CHO-K1 GR-EFC translocation, beta-gal luminescence, 2 h
Summary of the method: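 CHO-K1 cells stably expressing nuclear-localized β-gal enzyme acceptor and GR fused C-terminally to the enzyme donor fragment; ligand-driven nuclear translocation restores β-gal by complementation. Compounds titrated up to 46 uM final, 2 h at 37 °C; luminescence read.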

[8] = biological target: Mitogen-activated protein kinase 10 (Mus musculus) (UniProt Q61831); assay: JNK3 AlphaScreen Assay (AID 530; active means well fitted curve in either direction with a large enough effect, not every such curve was filed as active;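 further: kinase came from lysate of stimulated human HepG2 cells; signal reports phosphorylation of biotinylated GST-cJun 1-79 at Ser73 with 10 µM ATP; on the % scale 0 is the no-effect control and ±100 the full control effect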)
Summary of the method: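 JNK3 came from HepG2 lysates pre-activated with IL-1beta and TNF-alpha and phosphorylated biotinylated GST-cJun (1-79) at 10 uM ATP, pH 7.6, room temperature. Compounds were titrated. AlphaScreen signal used anti-phospho-cJun (Ser73) antibody.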

[9] = biological target: Cytochrome P450 2D6 (Homo sapiens) (UniProt P10635); assay: qHTS Assay for Inhibitors and Substrates of Cytochrome P450 2D6 (AID 891); further: potency means the concentration at half of the fitted maximal effect; nearly all actives have a fitted effect of over 60% in size
Summary of the method: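 Human CYP2D6 (5 nM) with 30 uM Luciferin-ME EGE (at Km) in 100 mM KPO4, compound preincubated 10 min, then NADPH regeneration system for 60 min at room temperature. Luciferin read by luminescence; normalized to 1.43 uM quinidine.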

[10] = biological target: DNA dC->dU-editing enzyme APOBEC-3G (Homo sapiens) (UniProt Q9HC16); assay: qHTS for inhibitors of Vif-A3G interactions: Validation (AID 588379); further: 0% is about no effect
Sequence of DNA dC->dU-editing enzyme APOBEC-3G (Homo sapiens) (Q9HC16 whole entry, looked up): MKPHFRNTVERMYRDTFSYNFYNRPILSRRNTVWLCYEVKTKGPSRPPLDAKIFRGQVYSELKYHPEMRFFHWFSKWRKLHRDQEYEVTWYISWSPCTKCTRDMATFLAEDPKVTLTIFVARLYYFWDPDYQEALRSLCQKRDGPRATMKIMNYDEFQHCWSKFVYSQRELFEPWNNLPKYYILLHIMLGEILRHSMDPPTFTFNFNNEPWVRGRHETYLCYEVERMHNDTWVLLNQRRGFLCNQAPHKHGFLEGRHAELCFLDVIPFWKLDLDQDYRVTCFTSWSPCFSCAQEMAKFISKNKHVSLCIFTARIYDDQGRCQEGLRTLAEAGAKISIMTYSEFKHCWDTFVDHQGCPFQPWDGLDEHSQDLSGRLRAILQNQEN
Summary of the method: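 HeLa cells stably expressing Vif and A3G-eYFP, 700 cells/well, incubated overnight at 37 deg C, then exposed to compound overnight at 37 deg C. Inhibition of Vif-mediated degradation read as increased yellow fluorescence (Ex 488/Em 500-530) by laser-scanning cytometry.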

[11] = biological target: Calcium and integrin-binding protein 1 (Homo sapiens) (UniProt Q99828); assay: Primary qHTS for Identification of Calcium Integrin Binding Protein 1 (CIB1) Competitor (AID 1508620);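 further: GST tagged CIB1 binding a fluorescein labelled alphaIIb integrin peptide tracer; top concentration of the series differs between compounds; on the % scale 0 is the no-effect control and ±100 the full control effect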
Sequence of Calcium and integrin-binding protein 1 (Homo sapiens) (Q99828 whole entry, looked up): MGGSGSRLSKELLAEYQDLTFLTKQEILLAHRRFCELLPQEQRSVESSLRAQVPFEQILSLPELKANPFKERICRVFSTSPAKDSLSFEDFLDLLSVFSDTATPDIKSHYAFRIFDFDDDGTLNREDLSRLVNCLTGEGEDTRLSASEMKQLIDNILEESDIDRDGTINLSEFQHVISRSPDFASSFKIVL
Summary of the method: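 Fluorescence polarization competition: CIB1-GST (1 uM final) preincubated with compound 15 min at room temperature, then FITC-labeled alphaIIb peptide (100 nM final) added for another 15 min. Polarization read at Ex 480/Em 540.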

[12] = Primary qHTS for small molecule stabilizers of the endoplasmic reticulum resident proteome: Secreted ER Calcium Modulated Protein (SERCaMP) assay (AID 1508630); further: on the % scale 0 is the no-effect control and ±100 the full control effect
Summary of the method: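 GLuc-SERCaMP-expressing SH-SY5Y cells, pretreated 16 h with compound, are challenged with thapsigargin to empty ER calcium stores; after 4 h, coelenterazine is added directly to the medium and luminescence is imaged.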

[13] = biological target: 3',5'-cyclic-AMP phosphodiesterase 4B (Homo sapiens) (UniProt Q07343); assay: qHTS Assay for Inhibitors of PDE-IV (AID 607; active means well fitted activation curve with a large enough effect in the main read-out, with a control signal flat, not every such curve was filed as active; further: % of control where 0% means no effect)
Sequence of 3',5'-cyclic-AMP phosphodiesterase 4B (Homo sapiens) (Q07343 whole entry, looked up): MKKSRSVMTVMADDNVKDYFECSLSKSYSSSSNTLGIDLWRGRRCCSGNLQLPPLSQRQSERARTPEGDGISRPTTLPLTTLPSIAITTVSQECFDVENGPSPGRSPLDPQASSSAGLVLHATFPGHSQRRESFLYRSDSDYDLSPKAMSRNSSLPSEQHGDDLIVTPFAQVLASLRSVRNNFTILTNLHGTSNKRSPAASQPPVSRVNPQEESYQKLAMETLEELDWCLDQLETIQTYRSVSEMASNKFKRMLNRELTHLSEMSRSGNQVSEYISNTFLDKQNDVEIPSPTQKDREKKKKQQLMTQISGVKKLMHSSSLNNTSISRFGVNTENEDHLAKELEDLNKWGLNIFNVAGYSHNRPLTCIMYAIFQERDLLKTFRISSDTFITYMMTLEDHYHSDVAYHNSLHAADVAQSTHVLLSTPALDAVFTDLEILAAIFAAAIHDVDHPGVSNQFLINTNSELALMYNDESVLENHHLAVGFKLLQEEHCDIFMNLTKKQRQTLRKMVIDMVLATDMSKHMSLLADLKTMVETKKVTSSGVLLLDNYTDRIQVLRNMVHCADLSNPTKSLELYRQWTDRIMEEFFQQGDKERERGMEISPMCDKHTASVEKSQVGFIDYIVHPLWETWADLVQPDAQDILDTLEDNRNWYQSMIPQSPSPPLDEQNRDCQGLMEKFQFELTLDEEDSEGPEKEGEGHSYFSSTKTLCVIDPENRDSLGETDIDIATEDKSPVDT
Summary of the method: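 ACTOne HEK293 cells carry a modified cAMP-gated CNG channel and express endogenous PDE4; plated 1000 cells/well, compounds up to 22.9 uM final. Membrane-potential dye fluorescence (ex 535/em 590) was read; parental cells received 10 uM forskolin + 100 uM RO 20-1724.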

[14] = biological target: Cytochrome P450 3A4 (Homo sapiens) (UniProt P08684); assay: qHTS Assay for Activators of Cytochrome P450 3A4 (AID 885); further: nearly all actives have a fitted effect of over 65% in size
Summary of the method: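 20nM CYP3A4 + 25uM Luciferin-PPXE (=KM), 200mM KPO4; cpd 10 min RT; NADPH regen, 60 min RT; stop w/ detection buffer, 20 min; luminescence. Normalized to 57 uM ketoconazole.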

[15] = Cell Viability qHTS for small molecule stabilizers of the endoplasmic reticulum resident proteome (AID 1508629); settings: cell viability counter-screen, 100 nM thapsigargin for final 4 h;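 further: human SH-SY5Y neuroblastoma cells carrying the GLuc-SERCaMP reporter; compound exposure about 46 h in total before the viability read; on the % scale 0 is the no-effect control and ±100 the full control effect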
[16] = Validation of Assay for Modulators of Lamin A Splicing (AID 1459; active means well fitted curve in the direction sought with a large enough effect in the signal ratio; the % refers to the signal ratio;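 further: cells exposed to compound for two days before reading; 0% is about no effect; ratio rise marks activators and ratio drop marks inhibitors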)
Summary of the method: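 HeLa S3 lamin A-EGFP/DsRed2 stable clone, 600 cells/well, Opti-MEM 2% FBS; compounds by pin tool; 48 hrs, 37 °C/5% CO2; Acumen 488 nm scan, objects 10-100 um; GFP/RFP intensity ratio.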

[17] = qHTS Assay for Lipid Storage Modulators (AID 1519; calls by dose curve); settings: Drosophila S3 cells, BODIPY lipid droplet/cell ratio, laser cytometry, cells loaded with oleic acid
Summary of the method: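 Cells seeded at 5,000 per well were treated with compounds over a concentration series and loaded with oleic acid (400 uM, as added). Lipid droplet fluorescence (488 nm excitation, 500-530 nm channel) was read by laser-scanning cytometry and normalized to 20 uM Triacsin C.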

[18] = biological target: DNA repair nuclease/redox regulator APEX1 (Homo sapiens) (UniProt P27695); assay: qHTS Validation Assay for Inhibitors of the Human Apurinic/apyrimidinic Endonuclease 1 (APE1) (AID 1705)
Sequence of DNA repair nuclease/redox regulator APEX1 (Homo sapiens) (P27695 whole entry, looked up): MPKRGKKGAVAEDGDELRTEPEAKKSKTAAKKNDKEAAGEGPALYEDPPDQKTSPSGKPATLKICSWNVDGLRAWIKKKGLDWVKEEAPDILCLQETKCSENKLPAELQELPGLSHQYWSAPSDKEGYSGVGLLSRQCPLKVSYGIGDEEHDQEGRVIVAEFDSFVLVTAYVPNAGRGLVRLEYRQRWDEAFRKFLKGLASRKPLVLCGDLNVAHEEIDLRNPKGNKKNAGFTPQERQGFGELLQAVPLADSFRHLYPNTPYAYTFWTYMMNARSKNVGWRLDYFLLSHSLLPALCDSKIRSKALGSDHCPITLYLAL
Summary of the method: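 qHTS, 1536-well. APE1 + cpd 15 min RT → 50 nM TAMRA/BHQ-2 THF-abasic dsDNA substrate → kinetic fluorescence, 3 reads/60 s; delta(read3−read1) = reaction progress. No-enzyme buffer = negative control.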

[19] = Counterscreen for APE1 Inhibitors: Fluorescent Dye Displacement Validation Assay (AID 1707);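 further: plate controls were ThO with dsDNA and no compound for no effect and ThO without dsDNA for full effect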
Summary of the method: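 Thiazole Orange displacement from dsDNA: 250 nM ThO with 50 nM TAMRA-labelled abasic-site (tetrahydrofuran) duplex in 50 mM Tris-HCl pH7.5, 50mM NaCl, 2 mM MgCl2, 0.01% Tween-20. Loss of endpoint fluorescence (ex 480 nm, em 540 nm) flags DNA binders.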

[20] = biological target: Endonuclease 4 (Escherichia coli (strain K12)) (UniProt P0A6C1); assay: Counterscreen for APE1 Inhibitors: qHTS Validation Assay for Inhibitors of Endonuclease IV (AID 1708); further: on the % scale 0 is the no-effect control and ±100 the full control effect
Summary of the method: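 2 nM enzyme was preincubated with compounds for 15 min at room temperature in 50 mM Tris-HCl pH 7.5, 50 mM NaCl, 2 mM MgCl2, 1 mM DTT, 0.01% Tween-20. 50 nM THF-abasic TAMRA/BHQ-2 duplex substrate started the reaction.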

[21] = qHTS for differential inhibitors of proliferation of Plasmodium falciparum line 7G8 (AID 1815);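 further: potency means the concentration at half of the fitted maximal effect; parasite growth measured after three days of incubation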
[22] = qHTS for differential inhibitors of proliferation of Plasmodium falciparum line GB4 (AID 1816); settings: Potency: Plasmodium falciparum GB4 proliferation inhibition;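 further: potency means the concentration at half of the fitted maximal effect; parasite growth measured after 72 h incubation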
[23] = qHTS for differential inhibitors of proliferation of Plasmodium falciparum line D10 (AID 1877);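 further: potency means the concentration at half of the fitted maximal effect; parasites grown with compound for 72 h before DNA staining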
[24] = qHTS for differential inhibitors of proliferation of Plasmodium falciparum line W2 (AID 1883); settings: Potency: Plasmodium falciparum W2 proliferation inhibition;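 further: potency means the concentration at half of the fitted maximal effect; parasites grown with compound for 72 h before lysis and staining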
[25] = qHTS for differential inhibitors of proliferation of Plasmodium falciparum line HB3 (AID 1886); settings: Potency: Plasmodium falciparum HB3 proliferation inhibition;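 further: potency means the concentration at half of the fitted maximal effect; parasites grown with compound for 72 h before SYBR Green readout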
[26] = biological target: ATP-dependent DNA helicase Q1 (Homo sapiens) (UniProt P46063); assay: qHTS Validation Assay for Inhibitors of RecQ-Like Dna Helicase 1 (RECQ1) (AID 2353);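 further: plate controls were DMSO vehicle for no effect and enzyme-free control for full effect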
Summary of the method: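 50 nM RECQ1T1 preincubated 15 min with compound in Tris pH 8.0 buffer with MgCl2, DTT, Tween-20 and 2.5 ug/ml poly(dI-dC); started with 200 nM TAMRA/BHQ-2 forked duplex and 2 mM ATP. Unwinding read as fluorescence (525/598 nm), two reads 2 h apart.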

[27] = Validation screen for small molecules that induce DNA re-replication in MCF 10A normal breast cells (AID 463097); further: 0% is about no effect; nearly all actives have a fitted effect of over 60% in size
Summary of the method: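 Image-based qHTS: normal breast cells are incubated with compound for 48 hr, stained with Hoechst, and scanned for total nuclear fluorescence. Compounds raising the fraction of nuclei with elevated DNA content count as re-replication inducers.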

[28] = Quantitative high throughput screen for delayed death inhibitors of the malarial parasite plastid, 96 hour incubation (AID 488745); further: on the % scale 0 is the no-effect control and ±100 the full control effect; nearly all actives have a fitted effect of over 70% in size
Summary of the method: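 P. falciparum carrying an integrated firefly luciferase reporter, grown in erythrocytes (2% hematocrit, 0.1% parasitemia final) in RPMI 1640/0.5% Albumax, was exposed to compound for 96 h (two generations) at 37 C, 5% CO2. Luminescence decrease indicated growth inhibition.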

[29] = Quantitative high throughput screen for delayed death inhibitors of the malarial parasite plastid, 48 hour incubation (AID 488752); further: on the % scale 0 is the no-effect control and ±100 the full control effect; nearly all actives have a fitted effect of over 65% in size
Summary of the method: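 Erythrocytes infected with P. falciparum carrying an integrated firefly luciferase reporter (2% hematocrit, 0.1% parasitemia final) were exposed to compounds in RPMI 1640/0.5% Albumax for 48 h at 37 C, 5% CO2. Growth inhibition was scored as reduced luminescence.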

[30] = biological target: M-phase phosphoprotein 8 (Homo sapiens) (UniProt Q99549); assay: qHTS Validation Assay for Inhibitors for MPP8 Chromodomain Interactions with Methylated Histone Tails (AID 488949);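 further: 50 nM MPP8 with 50 nM peptide preformed then compounds added for 30 min; AlphaScreen signal from MPP8 chromodomain bound to biotinylated H3K9me3 peptide; top concentration of the series differs between compounds; on the % scale 0 is the no-effect control and ±100 the full control effect; nearly all actives have a fitted effect of over 55% in size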
Summary of the method: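 50 nM MPP8 + 50 nM b-H3K9me3 peptide, PBS pH 7.4/0.01% Tween-20, 30 min RT; + cpd 30 min RT; + AlphaScreen donor/Ni-chelate acceptor beads 10 ug/mL final, 30 min dark; luminescence read.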

[31] = biological target: Transient receptor potential cation channel subfamily V member 1 (Homo sapiens) (UniProt Q8NER1); assay: HTS Assay for Compounds that Act as Enhancers of the Vanilloid Receptor 1 (AID 488979); further: 0% is about no effect
Sequence of Transient receptor potential cation channel subfamily V member 1 (Homo sapiens) (Q8NER1 whole entry, looked up): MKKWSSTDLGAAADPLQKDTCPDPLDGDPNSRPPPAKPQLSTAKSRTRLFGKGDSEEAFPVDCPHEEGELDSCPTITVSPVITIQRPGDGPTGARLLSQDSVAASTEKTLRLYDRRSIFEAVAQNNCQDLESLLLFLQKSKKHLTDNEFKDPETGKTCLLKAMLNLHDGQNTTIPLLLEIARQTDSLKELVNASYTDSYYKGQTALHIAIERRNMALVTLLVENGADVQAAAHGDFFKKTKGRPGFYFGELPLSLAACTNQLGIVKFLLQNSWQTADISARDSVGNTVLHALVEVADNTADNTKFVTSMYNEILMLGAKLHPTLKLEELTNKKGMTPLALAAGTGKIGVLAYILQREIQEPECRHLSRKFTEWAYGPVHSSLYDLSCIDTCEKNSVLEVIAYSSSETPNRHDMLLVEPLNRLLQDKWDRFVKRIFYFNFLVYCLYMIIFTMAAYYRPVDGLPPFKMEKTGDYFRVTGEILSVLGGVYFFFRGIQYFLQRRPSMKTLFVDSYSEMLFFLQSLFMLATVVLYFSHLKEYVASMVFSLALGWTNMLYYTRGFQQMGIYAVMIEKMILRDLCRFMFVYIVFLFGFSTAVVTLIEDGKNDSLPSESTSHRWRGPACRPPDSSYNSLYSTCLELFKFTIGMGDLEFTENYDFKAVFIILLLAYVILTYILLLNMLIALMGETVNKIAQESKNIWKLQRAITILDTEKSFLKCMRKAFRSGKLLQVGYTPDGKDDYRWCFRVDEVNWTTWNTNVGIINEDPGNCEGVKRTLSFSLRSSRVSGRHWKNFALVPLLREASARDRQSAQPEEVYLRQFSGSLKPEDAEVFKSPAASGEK
Summary of the method: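 TRPV1-expressing cells loaded with Fluo-8 calcium dye; compounds added and calcium influx read kinetically for 3 min (agonist phase), then capsaicin at EC20 added and read 2 min more for enhancement. Fluorescence ex 480/em 520 nm.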

[32] = biological target: Galactokinase (Homo sapiens) (UniProt P51570); assay: qHTS Validation Assay for Inhibitors of Human Galactokinase (GALK) (AID 493189); further: 0% is about no effect
Summary of the method: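 5 nM GALK / 100 uM galactose / 35 uM ATP, 20 mM HEPES pH8.0, 5 mM MgCl2, 60 mM NaCl, 1 mM DTT, 0.01% BSA (final). RT 1 h; Kinase-Glo Plus luminescence.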

[33] = Validation screen for small molecules that induce DNA re-replication in SW480 colon adenocarcinoma cells (AID 504364); further: 0% is about no effect
Summary of the method: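 SW480 cells seeded at 250 per well were exposed to compound or DMSO for 48 hr at 37 C, 5% CO2, then stained with Hoechst for 40 min. DNA content per nucleus was imaged (405 nm ex, 500-530 nm em).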

[34] = biological target: Voltage-gated inwardly rectifying potassium channel KCNH2 (Homo sapiens) (UniProt Q12809); assay: qHTS Assay for Small Molecule Inhibitors of the Human hERG Channel Activity (AID 588834);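 further: top concentration of the series differs between compounds; on the % scale 0 is the no-effect control and ±100 the full control effect; lower thallium flux fluorescence means stronger hERG block; nearly all actives have a fitted effect of over 50% in size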
Sequence of Voltage-gated inwardly rectifying potassium channel KCNH2 (Homo sapiens) (Q12809 whole entry, looked up): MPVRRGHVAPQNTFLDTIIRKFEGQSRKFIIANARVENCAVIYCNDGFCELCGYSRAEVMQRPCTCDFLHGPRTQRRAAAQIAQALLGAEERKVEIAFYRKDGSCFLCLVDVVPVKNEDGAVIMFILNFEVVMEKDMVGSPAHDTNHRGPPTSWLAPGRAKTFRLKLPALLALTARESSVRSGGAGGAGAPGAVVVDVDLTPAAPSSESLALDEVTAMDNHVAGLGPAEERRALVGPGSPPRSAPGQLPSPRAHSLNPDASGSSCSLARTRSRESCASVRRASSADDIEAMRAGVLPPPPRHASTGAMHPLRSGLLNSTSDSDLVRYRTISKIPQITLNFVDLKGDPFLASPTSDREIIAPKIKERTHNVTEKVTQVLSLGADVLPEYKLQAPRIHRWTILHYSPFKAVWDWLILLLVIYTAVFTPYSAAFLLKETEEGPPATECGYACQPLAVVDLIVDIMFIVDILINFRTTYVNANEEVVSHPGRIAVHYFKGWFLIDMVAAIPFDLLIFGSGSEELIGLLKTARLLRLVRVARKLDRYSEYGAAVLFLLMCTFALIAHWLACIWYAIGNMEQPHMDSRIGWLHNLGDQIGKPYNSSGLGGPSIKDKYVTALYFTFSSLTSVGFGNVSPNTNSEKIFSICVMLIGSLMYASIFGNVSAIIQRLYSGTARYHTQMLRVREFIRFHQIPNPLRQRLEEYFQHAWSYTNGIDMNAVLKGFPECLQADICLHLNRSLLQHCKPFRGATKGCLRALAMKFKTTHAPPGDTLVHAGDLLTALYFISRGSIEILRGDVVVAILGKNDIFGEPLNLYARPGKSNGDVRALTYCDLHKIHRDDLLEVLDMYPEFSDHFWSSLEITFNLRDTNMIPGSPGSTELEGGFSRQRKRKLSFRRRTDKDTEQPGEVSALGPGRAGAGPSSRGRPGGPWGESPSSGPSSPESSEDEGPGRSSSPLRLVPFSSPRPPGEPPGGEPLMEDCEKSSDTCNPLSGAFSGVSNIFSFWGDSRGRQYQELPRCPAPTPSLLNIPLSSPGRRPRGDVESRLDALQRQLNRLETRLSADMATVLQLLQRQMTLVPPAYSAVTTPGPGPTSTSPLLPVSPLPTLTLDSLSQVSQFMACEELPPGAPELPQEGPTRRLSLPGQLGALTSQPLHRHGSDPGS
Summary of the method: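 hERG-BacMam U2OS, 2000 cells/well; 0.7X FluxOR loading 1 hr RT dark; cpd ~10 min 37 °C; stim buffer; FDSS fluorescence 2 min @ 1 s; AC50 Hill fit.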

C=C[C@H]1CN2CCC1C[C@@H]2C(O)c1ccnc2ccc(OC)cc12 (stereo partly drawn)
inactive: Potency [1] | Potency [2] | Potency [4]
39.8 µM (active) and inactive: Potency [3]

COC(=O)c1ccccc1NC(=O)c1ccc(F)cc1
inactive: Potency [6] > 46 µM | Potency [7] > 46 µM | Potency [8] | Potency [10] | Potency [1] | outcome [11] | Potency [12]
active: Potency [5] 0.2 µM | Potency [9] 5.01 µM

COc1ccc(NC(=O)c2cc(OCCCN(C)C)nn2Cc2ccccc2)cc1
inactive: Potency [1] | Potency [2]

CC(C)C[C@H]1C(=O)N2CCC[C@@H]2[C@]2(O)O[C@](NC(=O)[C@@H]3C=C4c5cccc6[nH]c(Br)c(c56)C[C@H]4N(C)C3)(C(C)C)C(=O)N12
inactive: Potency [5] | Potency [6] > 46 µM | Potency [7] > 46 µM | Potency [8] | Potency [13] | Potency [14] | Potency [10] | Potency [1] | Potency [2] | max response [15] -14.6%
active: Potency [3] 10 µM

C/C=C1\C(=O)CC2C3CCC4=CC(=O)CC[C@]4(C)C3CC[C@]12C (stereo partly drawn)
72.1%: max response ([17]; measured here: cell count channel max response)
inactive: outcome [16] | activity change, negative = inhibition ([17]; at 57.5 µM (top of the series)) 1.38% | Potency [18] | Potency [19] | Potency [20] | Potency [26] | Potency [27] | Potency [28] | Potency [29] | Potency [30] | outcome [31] | outcome [32] | outcome [33] | Potency [34] | Potency [1]
74.6%: max response ([17]; measured here: lipid channel max response)
active: Potency [21] 11.2 µM | Potency [22] 14.1 µM | Potency [23] 10 µM | Potency [24] 7.08 µM | Potency [25] 11.2 µM

From PubChem BioAssay (NCATS)
